Results on 40 molecules are retold here after PubChem BioAssay (NCATS).

Each structure is given as a SMILES string. Results filed as inconclusive are left out. Values without a mark were called inactive. Calls of active or inactive are those of the source. Calls come from the whole dose curve; as a rule, active = well fitted inhibition curve with a large enough effect; inconclusive = small, poorly fitted or top-dose-only effect; inactive = flat fitted curve, though single readings scatter.

The target in this experiment is Glutathione peroxidase 1 (Homo sapiens) (UniProt P07203). Briefly: Primary qHTS Assay for Inhibitors of Recombinant Selenoprotein Glutathione Peroxidase 1 (GPX1) (AID 1845191). Note: nearly all actives have a fitted effect of over 65% in size. Conditions: recombinant GPX1, GR-coupled NADPH fluorescence, 15 min; series mostly up to 48.8 µM; activity, negative = inhibition: at the top concentration. The source says: Assay Provider: Elias S.J. Arner MD PhD.
Chain of Glutathione peroxidase 1 (Homo sapiens) (P07203 whole entry, looked up): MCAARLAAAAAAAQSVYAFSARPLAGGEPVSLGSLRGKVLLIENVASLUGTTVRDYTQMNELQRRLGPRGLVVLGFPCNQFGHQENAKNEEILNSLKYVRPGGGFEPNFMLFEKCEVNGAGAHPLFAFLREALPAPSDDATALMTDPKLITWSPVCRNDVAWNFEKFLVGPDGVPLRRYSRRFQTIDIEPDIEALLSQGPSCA
Department of Medical Biochemistry and Biophysics
Karolinska Institutet, Solna, Stockholm, Sweden
Selenoprotein glutathione peroxidases (GPX), like the ubiquitously expressed GPX1 and the ferroptosis modulator GPX4, enact their antioxidant activities by reducing hydroperoxides using glutathione. […] GPX1 and GPX4 inhibitors have thus shown promise as anti-cancer agents. Existing inhibitors are often promiscuous, or modulate GPX activity only indirectly, so novel direct inhibitors identified through screening against GPX1 and GPX4 could be valuable. Here, we developed optimized glutathione reductase (GR)-coupled GPX assays for the biochemical high-throughput screen (HTS) of almost 12,000 compounds with known mechanisms of action. Initial hits were triaged using a GR counter-screen, assessed for isoform specificity using a separate GPX2 assay, and were assessed for general selenocysteine-targeting activity using a thioredoxin reductase (TXNRD1) assay. With this suite of assays, we identified novel GPX1/GPX2- and GPX4-specific inhibitors and can here present a validated pipeline for future discovery research for selenoprotein-targeting agents.
SEQUENCE No. (e.g., 1, 2, 3, etc.); […] (e.g., Cells, Incubation, Reagent, etc.); VALUE; DESCRIPTION.
1; Reagent 1; 3 uL; GPx1 enzyme or no enzyme control in 1536-well, black, solid Greiner assay plate.
2; Compound; 25 nL; Kalypsis pin tool (Wako USA) equipped with a 1536-well pin head.
3; Incubation; 30 min; room temperature.
4; Reagent 2; 1 uL; 10 nM GPX1, 1 mM GSH, 0.5 mM CHP, 0.5 mM NADPH, 100 nM GR, 0.01% BSA substrate
5; Detection; Fluorescence; ViewLux microplate reader, excitation 340 nm and emission 450 nm.
6; Incubation; 15 min; room temperature.
7; Detection; Fluorescence; ViewLux microplate reader, excitation 340 nm and emission 450 nm.
NOTES (numbers refer to Sequence numbers above)
1. 3 uL of 16.66 nM GPX1 and 0.016% BSA in assay buffer (50 mM Tris-HCl, 2 mM EDTA (pH 7.5), 150 mM NaCl) was added to columns 3-48 of 1536-well assay plates using a BioRAPTR Flying Reagent Dispenser (Let's Go Robotics (LGR), Carlsbad, CA). A no-enzyme control (0.01% BSA in TES assay buffer) was added to columns 1-2.
2. 25 nL of test compounds and DMSO controls were added to each well with a pin tool (Kalypsys).
3. The assay plates were incubated for 30 minutes at room temperature.
4. 1 uL of master mix (500 nM glutathione reductase (GR), 5 mM reduced glutathione (GSH), 2.5 mM NADPH in assay buffer) was added. 1 uL of cumene hydroperoxide (CHP) ([2.5 mM] in 50% EtOH) was then added within 5 minutes to initiate the reaction. Final concentrations were: 10 nM GPX1, 1 mM GSH, 0.5 mM CHP, 0.5 mM NADPH, 100 nM GR, 0.01% BSA.
5. Initial fluorescence readout (t=0) at 340/450 nm was measured using a ViewLux multimodal detector (PerkinElmer, Waltham, MA).
7. Endpoint fluorescence readout (t=15) at 340/450 nm was measured 15 min after room temperature incubation.
(In qHTS, concentration-response curves come from the screen itself.)
`C=C1C[C@]23C[C@H]1CC[C@H]2[C@@]1(C)CCC[C@@]2(C)C(=O)O[C@@H]([C@@H]3O)[C@@H]12`: the “activity, negative = inhibition” value was -14.5% [at 27.7 µM].

As to `CN1CCc2nc(C(=O)N[C@@H]3C[C@@H](C(=O)N(C)C)CC[C@@H]3NC(=O)C(=O)Nc3ccc(Cl)cn3)sc2C1`, the Potency result was “inactive”.

As to `COc1ccc(C2COc3cc(O)ccc3C2)c(O)c1` (stereo not given), the result was inactive.

Consider `CC(=O)O[C@@H]1[C@@H](O)[C@H](O[C@H]2CC[C@]34C[C@]35CC[C@]3(C)[C@@H]([C@@]6(C)CC[C@@H](C(C)(C)O)O6)[C@@H](O)C[C@@]3(C)[C@@H]5C[C@H](O[C@@H]3O[C@H](CO)[C@@H](O)[C@H](O)[C@H]3O)[C@H]4C2(C)C)OC[C@H]1O`, for which the result was inactive.

Turning to `O=C(O)C1CN(Cc2ccc(-c3nc4cc(Cc5ccccc5F)ccc4s3)c(F)c2)C1`, the activity, negative = inhibition is -8.84% [at 9.52 µM].

On to `O=C1CCC=CC1(O)C(=O)OCc1ccccc1O[C@@H]1O[C@H](CO)[C@@H](O)[C@H](O)[C@H]1O` (stereo not given in full), for which the “activity, negative = inhibition” value is -22.6% [at 27.7 µM].

In the case of `COc1cccc(Nc2ncnn3ccc(CN4CC[C@@H](N)[C@H](O)C4)c23)c1`, the “activity, negative = inhibition” value was -2.23%.

Regarding `COc1c2c(c(CO)c3c1C(=O)OC3)OC1(C)CCC3(O)C(C)(C)OC(=O)CCC3(C)C1C2` (stereo not given), the “activity, negative = inhibition” value was -14.3% [at 27.7 µM].

With `O=C1CC2(CCCC2)[C@H](O)C(=O)N1CCCCN1CCN(c2ncccn2)CC1`, the “activity, negative = inhibition” value was -6.83%.

Turning to `CC(=O)O[C@H]1[C@H](O[C@H]2[C@@H]3C=CO[C@@H](O[C@@H]4O[C@H](CO)[C@@H](O)[C@H](O)[C@H]4O)[C@@H]3[C@@]3(CO)O[C@@H]23)O[C@@H](C)[C@H](OC(=O)/C=C/c2ccccc2)[C@H]1OC(=O)/C=C/c1ccccc1`, the “activity, negative = inhibition” value is -9.23% [at 15.3 µM].

Consider `C[C@@H]1C[C@H]2O[C@@H]2/C=C\C=C\C(=O)Cc2c(Cl)c(O)cc(O)c2C(=O)O1`, for which the Potency result was “inactive”.

`CC(C)=CCC[C@](C)(O[C@@H]1O[C@H](CO)[C@@H](O)[C@H](O)[C@H]1O)[C@H]1CC[C@]2(C)[C@@H]1[C@H](O)CC1[C@@]3(C)CC[C@H](O)C(C)(C)C3[C@@H](O[C@@H]3O[C@H](CO)[C@@H](O)[C@H](O)[C@H]3O[C@@H]3OC[C@@H](O)[C@H](O)[C@H]3O)C[C@]12C` (stereo not given in full): the “activity, negative = inhibition” value was -12.2% [at 15.3 µM].

Take `C=CC(C)(O)CC/C=C(\C)C(=O)OC1C(O)C(CO)OC(OC(=O)C23CCC(C)(C)CC2C2=CCC4C5(C)CCC(OC6OC(COC7OCC(OC(C)=O)C(O)C7OC7OC(COC(C)=O)C(O)C(O)C7O)C(O)C(O)C6O)C(C)(C)C5CCC4(C)C2(C)C(O)C3O)C1OC1OCC(OC2OCC(O)C(OC3OCC(O)C(O)C3O)C2O)C(O)C1O` (stereo not given): the outcome is “inactive [at 9.52 µM]”.

`C/C=C/C(O)C1OC(=O)CC1Nc1ccc(C(=O)O)cc1` (stereo not given): the “activity, negative = inhibition” value is -6.88%.

For the molecule `C=C1C(=O)OC2C1C(O)CC1(C)C(O)CCC(C=O)C21` (stereo not given), the “activity, negative = inhibition” value is -7.09%.

As to `CC1=CC(=O)CC(C)(C)C1CCC(C)O[C@@H]1O[C@H](CO[C@@H]2OC[C@@H](O)[C@H](O)[C@H]2O)[C@@H](O)[C@H](O)[C@H]1O` (stereo not given in full), the “activity, negative = inhibition” value is 2.04% [at 27.7 µM].

As to `COc1cc(OC)cc(C(=O)Nc2ccc(Cl)c(-c3nc4ccc(N(C)C)cc4[nH]3)c2)c1`, the result was inactive.

With `COC(=O)Cc1cc2c(c([N+](=O)[O-])c1)N(C(=O)CC[C@H](N)C(=O)O)CC2`, the result was inactive.

For `C[C@@H]1C(=O)OC[C@H]2C(C(=O)O)=C[C@@H]3CC(C)(C)C[C@]312`, the “activity, negative = inhibition” value is -15.9%.

Consider `COc1ccc(/C=C/C(=O)O[C@@H]2[C@@H](O)[C@@H](O)[C@H](O[C@@H]3C=C(CO)[C@H]4[C@H](O[C@@H]5O[C@H](CO)[C@@H](O)[C@H](O)[C@H]5O)OC=C[C@H]43)O[C@H]2C)cc1O`, for which the “outcome” value is “inactive [at 15.3 µM]”.

Regarding `COc1cc(/C=C/C(=O)OC[C@H]2O[C@@](CO)(O[C@H]3O[C@H](CO)[C@@H](O)[C@H](O)[C@H]3O)[C@@H](OC(=O)/C=C/c3ccc(O)c(OC)c3)[C@@H]2O)ccc1O`, the “activity, negative = inhibition” value is -20.4% [at 15.3 µM].

With `CC1(C)CC2=C3C=CC4C5(C)CCC(O)C(C)(C)C5CCC4(C)C3(C)CCC2(C)C(O)C1` (stereo not given), the “activity, negative = inhibition” value is -17.3% [at 27.7 µM].

On to `C/C=C/C=C/C(O)=C1\C(=O)[C@]2(C)C3C(C(=O)CC/C=C/C)=C(O)C4(C)C1[C@]1(C)O[C@@]4(O)[C@@]3(C)O[C@@]12O`, for which the “outcome” value was “inactive [at 27.7 µM]”.

With `CC1=C2C(O)C(=O)OC(c3ccoc3)C2(C)CCC1O` (stereo not given), the “activity, negative = inhibition” value is 0.815%.

Regarding `C[C@@]12C[C@]3(O)O[C@H](O1)[C@]1(COC(=O)c4ccccc4)[C@H]3C[C@@]12O[C@@H]1O[C@H](CO)[C@@H](O)[C@H](O)[C@H]1O`, the “outcome” value is “inactive [at 27.7 µM]”.

On to `O=C1NC(Cc2c[nH]c3ccccc23)C(=O)NC1Cc1c[nH]c2ccccc12` (stereo not given), for which the “outcome” value is “inactive [at 27.7 µM]”.

For the molecule `C/C=C/C=C/C(=O)N1CC[C@]23c4ccccc4N[C@H]4N(C)c5cccc6c5[C@@]42CCN([C@H]6C2OC2(C)C)[C@H]13` (stereo not given in full), the “outcome” value was “inactive [at 27.7 µM]”.

For `CC(=O)NCC(=O)N1C2CCC1c1cc(Nc3ncc(C(F)(F)F)c(NC4CCC4)n3)ccc12` (stereo not given), the result was inactive.

As to `CC1(C)CCC2(C(=O)OC3OC(CO)C(O)C(O)C3O)CCC3(C)C(=CCC4C5(C)CCC(O)C(C)(C(=O)O)C5CCC43C)C2C1O` (stereo not given), the “activity, negative = inhibition” value is -19.4% [at 15.3 µM].

For `CC1OC(OC2C(CO)OC(OCC3OC(OC(=O)C45CCC(C)(C)CC4C4=CCC6C7(C)CCC(OC8OC(CO)C(O)C(OC9OC(CO)C(O)C(O)C9O)C8O)C(C)(C)C7CCC6(C)C4(C)CC5)C(O)C(O)C3O)C(O)C2O)C(O)C(O)C1OC1OC(CO)C(O)C(O)C1O` (stereo not given), the activity, negative = inhibition was -12.6% [at 9.52 µM].

For the molecule `C=C1CCC2C(C)(C)C(O)CCC2(C)C1CCC(C)CCO` (stereo not given), the “activity, negative = inhibition” value was -10.5% [at 27.7 µM].

With `CN(C)C(=O)NC1CCC(CCN2CCN(c3cccc(Cl)c3Cl)CC2)CC1` (stereo not given), the Potency entry is “inactive”.

Consider `CC1=CC2C(CC1OC1OC(CO)C(O)C(O)C1O)C(C)CC(=O)C2C(C)C` (stereo not given), for which the “activity, negative = inhibition” value was -11.6% [at 27.7 µM].

Turning to `Cc1cc(Nc2nc(NC(C)c3ncc(F)cn3)ncc2Cl)n[nH]1` (stereo not given), the result was inactive.

As to `CC1=C(COC2OC(CO)C(O)C(O)C2O)C(C(CO)C(=O)O)CC1` (stereo not given), the “activity, negative = inhibition” value is -17.5% [at 27.7 µM].

Turning to `CC(=O)O[C@@H]1[C@H](O)[C@@H](O[C@@H]2O[C@@H](C)[C@H](O[C@@H]3OC[C@@H](O)[C@H](O[C@@H]4OC[C@@H](O)[C@H](O)[C@H]4O)[C@H]3O)[C@@H](O[C@@H]3O[C@H](CO)[C@@H](O)[C@H](O)[C@H]3O)[C@H]2O)[C@H](OC(=O)[C@]23CCC(C)(C)C[C@H]2C2=CCC4[C@@]5(C)CC[C@H](O[C@@H]6O[C@H](C(=O)O)[C@@H](O)[C@H](O[C@@H]7OC[C@@H](O)[C@H](O)[C@H]7O)[C@H]6O[C@@H]6O[C@H](CO)[C@H](O)[C@H](O)[C@H]6O)[C@@](C)(C=O)C5CC[C@@]4(C)[C@]2(C)CC3)O[C@@H]1C` (stereo not given in full), the activity, negative = inhibition is -4.56% [at 9.52 µM].

Take `COc1c(C)c(OCC(O)C(C)(C)O)cc2c1COC2=O` (stereo not given): the outcome was inactive.

For `O=C(OC[C@@]1(O)CO[C@@H](O[C@H]2[C@H](Oc3ccc(O)cc3)O[C@H](CO)[C@@H](O)[C@@H]2O)[C@@H]1O)c1ccc(O)cc1`, the “activity, negative = inhibition” value was -6.31% [at 27.7 µM].

As to `C[C@@H]1C(=O)O[C@H](C)[C@H]1CC(=O)[C@](C)(O)[C@H]1CC[C@@]2(O)C3=CC(=O)[C@@H]4C[C@@H](O)[C@@H](O)C[C@]4(C)C3CC[C@]12C` (stereo not given in full), the “activity, negative = inhibition” value was -7.61% [at 27.7 µM].

Turning to `CC(=O)OC[C@H]1O[C@H](O[C@]2(CO)O[C@H](CO)[C@@H](OC(=O)/C=C/c3ccccc3)[C@@H]2O)[C@H](O)[C@@H](O)[C@@H]1O`, the “activity, negative = inhibition” value is -7.17% [at 27.7 µM].
